MEX-5 binding = C. elegans MEX-5 TCR-2 RNA binding activity; Q9XUB2; MEX-5/FITC-TCR2 RNA binding, fluorescence polarization; active compounds read low; activity score (negative = inhibition of binding), % at 10 µM; 300,000 tested, 0.38% active; AID 1832;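 active means inhibition past about -25% in most replicates, and total fluorescence under double the plate's negative control median, limit read from the data; inconclusive means replicates evenly split on the limit, or fluorescence at least double controls; inactive means too little inhibition in most replicates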
GLD-1 RNA inh = GLD-1-TGE RNA interaction inhibition (C. elegans) | 320,000 tested, 0.44% active | inhibition, % at 5.96 µM | purified GLD-1 + fluorescein TGE RNA, fluorescence polarization;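 active means percent inhibition above a per-plate cutoff, the plate mean of test compounds plus 3 SD, cut at about 30% in these data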
MCL1-BIM inh = disrupts human MCL1 binding to BIM-BH3 peptide; inhibition, % at 10.9 µM; Q07820; 320,000 tested, 0.68% active; AID 2057; GST-MCL1 / FITC-Bim-BH3 fluorescence polarization;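 active means inhibition above the mean inhibition of all tested compounds plus 3 SD, set per campaign, cut at about 40% in these data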;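 further: higher means more loss of mP so more displacement of Bim peptide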
E coli Lon inh = inhibitors of E. coli Lon protease; P0A9M0; purified E. coli Lon protease, fluorescence polarization; inhibition, % at 7.94 µM; 360,000 tested, 0.42% active; AID 602123; in the data active means inhibition above about 13%, passing the limit was not always enough
Target sequence (P0A9M0 whole entry, looked up): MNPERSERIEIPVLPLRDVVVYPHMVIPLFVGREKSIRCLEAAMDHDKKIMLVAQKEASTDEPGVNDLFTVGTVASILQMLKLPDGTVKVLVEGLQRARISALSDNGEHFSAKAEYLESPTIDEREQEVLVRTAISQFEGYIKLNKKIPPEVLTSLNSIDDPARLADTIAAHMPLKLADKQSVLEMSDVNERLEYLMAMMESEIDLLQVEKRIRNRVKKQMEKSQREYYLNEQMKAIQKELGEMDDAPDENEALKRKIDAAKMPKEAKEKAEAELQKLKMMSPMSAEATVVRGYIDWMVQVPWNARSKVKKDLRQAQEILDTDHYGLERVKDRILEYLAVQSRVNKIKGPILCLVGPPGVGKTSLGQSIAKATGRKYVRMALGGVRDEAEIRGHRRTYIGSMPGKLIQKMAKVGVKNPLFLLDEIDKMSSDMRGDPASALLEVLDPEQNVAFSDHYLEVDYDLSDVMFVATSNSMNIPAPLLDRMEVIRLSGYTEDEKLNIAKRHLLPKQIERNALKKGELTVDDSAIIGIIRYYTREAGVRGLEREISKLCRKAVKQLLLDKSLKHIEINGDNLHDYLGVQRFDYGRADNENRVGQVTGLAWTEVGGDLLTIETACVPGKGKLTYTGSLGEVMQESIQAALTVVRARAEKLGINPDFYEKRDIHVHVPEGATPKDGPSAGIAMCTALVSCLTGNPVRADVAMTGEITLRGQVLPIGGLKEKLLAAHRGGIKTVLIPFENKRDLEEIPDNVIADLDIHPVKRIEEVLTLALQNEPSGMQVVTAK
BCLXL inh = blocks human Bcl-xL binding to Bim BH3 peptide; GST-Bcl-xL / FITC-Bim BH3 peptide fluorescence polarization; AID 2129; inhibition, % at 10.9 µM; Q07817; 320,000 tested, 0.7% active;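 active means inhibition above the mean of all tested compounds plus 3 SD, cutoff set per campaign, cut at about 30% in these data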;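 further: inhibitors lower millipolarization by displacing the labeled peptide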
Large screens that a line does not name were inactive. Shown are actives, neighbours in structure and some others; about 1.4% of the full set was active somewhere.

COc1ccc([C@H]2CC(=O)C=C(c3cccc(Cl)c3)C2)cc1OC	none (no result: MEX-5 binding)
CCN(CC)c1ccc(/C=C/c2cccc[n+]2C)c(OC)c1	MEX-5 binding inconclusive, GLD-1 RNA inh 42
CN1C(=O)/C(=C\c2ccc(N(C)C)cc2)OC1=S	MEX-5 binding -89.4 (no result: GLD-1 RNA inh, MCL1-BIM inh, BCLXL inh)
Cc1ccc(C(=O)N/C(=C/c2ccco2)C(=O)Nc2cccc(C(=O)O)c2)cc1	none (no result: E coli Lon inh)
COc1ccc(C2C(C#N)=C(N)OC3=C2C(=O)CC(C)(C)C3)cc1 (configuration not stated)	BCLXL inh 51
Cc1n[nH]c(C)c1Sc1ccccc1N=Cc1cc(Cl)cc([N+](=O)[O-])c1O	MEX-5 binding -51.2
CC(C)OCCCn1c(=NC(=O)c2ccncc2)c(C#N)cc2c(=O)n3ccccc3nc21	BCLXL inh 34.2
Cc1cccc(C)c1NC(=O)c1cccc(N2C(=O)C3CCC(C)CC3C2=O)c1 (configuration not stated)	none
CN(Cc1ccc(F)cc1)C(=O)CNC(=O)c1ccc2c(c1)OCO2	none
CC(Nc1cccc2ccccc12)C(=O)N/N=C/c1ccc([N+](=O)[O-])cc1 (configuration not stated)	none
N#CC(c1nc2ccccc2nc1OCCO)S(=O)(=O)c1ccccc1 (configuration not stated)	MEX-5 binding -38
O=C(c1ccco1)[C@@H]1[C@@H]2C(=O)N(c3ccc(F)cc3)C(=O)[C@@H]2C2c3ccccc3C=CN21 (some centres not stated)	GLD-1 RNA inh 69, MCL1-BIM inh 82, BCLXL inh 78 (no result: E coli Lon inh)
COc1cc(Oc2ccccc2)nc(N)n1	none
COCCn1c(=S)[nH]c2ccc(N(C)C)cc2c1=O	BCLXL inh 32
CCCCCCc1cc2cc(S(=O)(=O)c3ccc(F)cc3)c(=O)oc2cc1O	GLD-1 RNA inh 59.6
Cc1ccc(C2=CC(c3ccc(C)cc3)n3ncnc3N2)cc1 (configuration not stated)	none
Cc1ccc(NC(=O)C(C)c2ccc([N+](=O)[O-])cc2)cc1Cl (configuration not stated)	none
CC1CCCC(C)N1C(=O)CSc1nnnn1-c1cccc2c1CCCC2 (configuration not stated)	GLD-1 RNA inh 55
Cc1nc(S/C(=C\c2ccc(OCc3ccccc3Cl)cc2)C(=O)O)n[nH]1	none (no result: MEX-5 binding)
Cn1cccc1/C=N/NC(=O)Cc1cccc2ccccc12	none
N#C/C(=C/c1ccco1)c1nc2ccccc2s1	BCLXL inh 33
COc1ccc(C)cc1NCc1ccc(OC)c(C)c1OC	none
O=C1C2C3C=CC(C3)C2C(=O)N1c1ccccc1 (configuration not stated)	none
COc1ccccc1NC(=O)N1CCN(C(=O)Nc2ccccc2OC)CC1	none
CN(C(=O)COC(=O)c1cc[n+]([O-])cc1)c1ccccc1	none
CCc1ccc(OCc2nnc(SCC(=O)NCc3ccco3)o2)cc1	BCLXL inh 54
Cc1ccc(S(=O)(=O)c2cc3ccccc3oc2=O)cc1	none
CC(C)(O)C(=O)NNC(=S)NCc1ccco1	MEX-5 binding -32
CC1(OC(=O)C2CCCC2)C(=O)C=C2C=C(C3CC3)OC=C2C1=O (configuration not stated)	GLD-1 RNA inh 44, MCL1-BIM inh 42, BCLXL inh 50 (no result: E coli Lon inh)
COc1ccccc1CNS(=O)(=O)c1ccc(-c2cnc(C3CC3)o2)cc1	none
Cc1cc(C)c(S(=O)(=O)N(C)CC(=O)NCCN2CCOCC2)c(C)c1	none
O=C(Nc1nnc(CCS(=O)(=O)c2ccc3ccccc3c2)s1)c1ccc([N+](=O)[O-])cc1	none
COc1ccc(NC(=O)CN2CCC(NC(=O)C3CCCCC3)CC2)c([N+](=O)[O-])c1	MEX-5 binding -92
O=C(Nc1cc(Sc2nc3ccccc3s2)cc([N+](=O)[O-])c1)c1cccc(F)c1F	none
Nc1ccccc1C(=O)Nc1cccc2ccccc12	none (no result: GLD-1 RNA inh, MCL1-BIM inh, BCLXL inh)
S=c1[nH]nc(-c2ccccn2)n1/N=C/c1ccccc1	none
C[N+](C)(C)CC(=O)N/N=C/c1c2ccccc2cc2ccccc12	none
Nc1cc2nsnc2cc1Br	MCL1-BIM inh 41.5, BCLXL inh 42.5
CCNC(=O)c1cc2c(=O)n3cccc(C)c3nc2n(Cc2ccc(C)cc2)c1=N	MEX-5 binding -78
OCCCc1nc2n(n1)C(c1cccs1)C=C(c1ccccc1)N2 (configuration not stated)	MEX-5 binding inconclusive, GLD-1 RNA inh 154.3, MCL1-BIM inh active, BCLXL inh 176.5 (no result: E coli Lon inh)
CC1CCN(CCOc2ccc(Cl)c(Cl)c2)CC1	none
COc1ccc(CNC(=O)c2ccc3nc(C)c(N(C)Cc4ccc(NC(C)=O)cc4)n3c2)cc1	none (no result: MEX-5 binding, GLD-1 RNA inh, MCL1-BIM inh, BCLXL inh)
O=C(COc1ncnc2scc(-c3ccccc3)c12)NC1CCCc2ccccc21 (configuration not stated)	none
CC(=O)N1c2ccc(S(=O)(=O)N(C)C3CCCCC3)cc2CC1C (configuration not stated)	none
CC1=CN2C(=N)/C(=C/c3ccc([N+](=O)[O-])o3)C(=O)N=C2S1	BCLXL inh 34.7
O=C(NCC(c1ccco1)N1CCOCC1)c1c(F)cccc1F (configuration not stated)	none
Cc1nc2ccccc2n1/N=C/c1ccc([N+](=O)[O-])s1	MEX-5 binding -76, BCLXL inh 32
CC1CC(C)CN(S(=O)(=O)N2CCCC(C(=O)NC3CCCCC3C)C2)C1 (configuration not stated)	none
COc1ccccc1C(=O)N/C(=C/c1ccco1)C(=O)Nc1cccc(C(=O)O)c1	BCLXL inh 30.7
COc1ccc(OCC(=O)NNC(=O)c2cccc(S(=O)(=O)N(C)C)c2)cc1	none
Cc1ccc2c(c1)c(N=Nc1cccc(C(=O)O)c1)c(O)n2C	none
CC(=O)c1cc2ccc(O)cc2oc1=O	BCLXL inh 48
C(=N\NC(=Nc1ccccc1)c1ccccn1)/c1ccccn1	MEX-5 binding -54.0
Fc1ccc(OCc2nn[nH]n2)c(F)c1	none
N#Cc1c(-c2ccco2)cc(-c2ccccc2)[nH]c1=O	BCLXL inh 34.3
Cc1[nH][nH]c(=O)c1C(c1cc([N+](=O)[O-])ccc1O)c1c(C)[nH][nH]c1=O	MEX-5 binding -27
OCCOc1ccc(C2=NCCO2)cc1	MEX-5 binding -50
Nc1ccc2nc(CCCO)[nH]c2c1	MEX-5 binding -49
